Laboratory results published in PubChem BioAssay (NCATS).
Records with an inconclusive call do not appear. Values without a mark were called inactive. The source made the active and inactive calls. The call rests on the fitted dose curve; in most records, active means well fitted inhibition curve with a large enough effect; inconclusive means small, poorly fitted or top-dose-only effect; inactive means no such curve, though single readings can be large or run the other way.
Potency means the concentration at half of the fitted maximal effect.

These compounds were tested against Endonuclease 4 (Escherichia coli (strain K12)) (UniProt P0A6C1) (assay: Counterscreen for APE1 Inhibitors: qHTS Validation Assay for Inhibitors of Endonuclease IV (AID 1708)). Conditions: E. coli endonuclease IV, DNA cleavage fluorescence; series mostly up to 57.1 µM; activity change, negative = inhibition: at the top concentration.
Description: Assay Provider: David M. Wilson, III, National Institute on Aging, NIH
Screening Center PI: Austin, C.P.
Screening Center: NIH Chemical Genomics Center [NCGC]
Escherichia coli endonuclease IV (Endo IV) is the key member of the AP endonuclease superfamily that catalyzes the cleavage of damaged DNA backbone immediately 5' of an AP site. E. coli EndoIV has the same functional activities as human APE1 but has no sequence or structural homology to the human protein. Herein, we utilize E. coli EndoIV to counter screen compound libraries as part of a high-throughput campaign for APE1 inhibitor identification. A concentration-response screen of the LOPAC1280 collection was performed under experimental conditions identical to those used in the APE1 screen.
Inhibition of APE1 activity was screened by utilizing double-stranded short substrate containing tetrahydrofuran (THF) abasic site labeled with rhodamine-type fluorophore (TAMRA) at the 5'-end and with non-fluorescent Black Hole Quencher-2 (BHQ-2) at the opposing 3'-end. An increase in the fluorescence intensity due to incision of the abasic site by APE1 was used to measure the enzyme activity.
Buffer: 50 mM Tris-HCl (pH 7.5) containing 50mM NaCl, 2 mM MgCl2, 1 mM DTT and 0.01% Tween-20.
Buffer in columns 3 and 4 as negative control (no enzyme).
Substrate: 50 nM final concentration of TAMRA/BHQ-2 substrate dispensed throughout the plate.
Enzyme: 2 nM E. coli EndoIV final concentration in columns 1, 2, 5-48. Column 1 is neutral (100% activity).
Control: Pintool transfer of control inhibitor NSC-13755 to column 2 of all assay plates. Two-fold, 16 pt dilution in duplicate to produce final concentrations in the 5.75 uM - 0.175 nM range.
Three uL of enzyme were dispensed to 1536-well Greiner black solid bottom plates. Compounds (23 nL) were transferred via Kalypsys pintool. The plates were incubated for 15 min at room temperature, and then 1 uL of substrate solution was added to start the reaction. The plates were immediately transferred into ViewLux High-throughput CCD imager (Perkin-Elmer) in order to measure the reaction progress in kinetic mode (three reads every 60 seconds) using 525 nm excitation and 598 nm emission fluorescence protocol. The fluorescence intensity difference between the third and the first time points was used to compute reaction progress.
With `CNCCc1c[nH]c2ccc(O)cc12` the “activity change, negative = inhibition” value was -5.78%. With `CC(=O)NCCc1c[nH]c2ccccc12` the “activity change, negative = inhibition” value was -4.9%. For `Cn1cnc(CCN)c1`, the “activity change, negative = inhibition” value was -9.72%. For `C[C@]12CCC3C(CC[C@H]4C[C@H](O)CC[C@]34C)C1CC[C@@H]2C(=O)CO` (stereo not given in full), the “activity change, negative = inhibition” value was -7.07%. With `NC(=NCCC[C@H](N)C(=O)O)N[N+](=O)[O-]` the “activity change, negative = inhibition” value was -7.87%. With `CN[C@@H]1C[C@@H](c2ccc(Cl)c(Cl)c2)c2ccccc21` the “activity change, negative = inhibition” value was -3.61%. With `CNCCc1ccc(O)c(O)c1` the “activity change, negative = inhibition” value was 16.3%. In the case of `NCc1cc(=O)[nH]o1`, the “activity change, negative = inhibition” value is reported as -6.59%. With `CC(=O)[C@H]1CCC2C3CC[C@H]4C[C@H](O)CC[C@]4(C)C3CC[C@@]21C` (stereo not given in full) the “activity change, negative = inhibition” value was -6.83%. `CC1=NN=C(c2ccc(N)cc2)c2cc3c(cc2C1)OCO3` was tested, and the “activity change, negative = inhibition” value was -5.38%. In the case of `C=CCN1CC[C@]23CCCCC2[C@H]1Cc1ccc(O)cc13` (stereo not given in full), the “activity change, negative = inhibition” value is reported as -0.803%. With `NC(=O)CN1CC(O)CC1=O` (stereo not given) the “activity change, negative = inhibition” value was -1.93%. With `O=C(O)[C@@H]1CCN1` the “activity change, negative = inhibition” value was -4.58%. With `NC(CP(=O)(O)O)C(=O)O` (stereo not given) the “activity change, negative = inhibition” value was -12%. For `O=C1CCCN1CC#CCN1CCCC1`, the “activity change, negative = inhibition” value was -8.27%. In the case of `Cc1c(C(=O)c2cccc3ccccc23)c2cccc3c2n1[C@H](CN1CCOCC1)CO3`, the “activity change, negative = inhibition” value is reported as 37.4%. `NC1CCc2cc(O)c(O)cc2C1` (stereo not given) was tested, and the “activity change, negative = inhibition” value was 2.81%. For `c1ccc(CCCN2CCN(CCOC(c3ccccc3)c3ccccc3)CC2)cc1`, the “activity change, negative = inhibition” value was 17.3%. In the case of `CC(Cc1ccc(O)cc1)NCC(O)c1cc(O)cc(O)c1` (stereo not given), the “activity change, negative = inhibition” value is reported as -8.51%. In the case of `Cc1nccc2c1[nH]c1ccccc12`, the “activity change, negative = inhibition” value is reported as -9.16%. `CC[C@@]1(O)C(=O)OCc2c1cc1n(c2=O)Cc2cc3ccccc3nc2-1` was tested, and the “activity change, negative = inhibition” value was -1.93%. In the case of `NC1CC1c1ccccc1` (stereo not given), the “activity change, negative = inhibition” value is reported as -0.964%. `CCCN(CCC)[C@@H]1CCc2ccc(O)cc2C1` was tested, and the “activity change, negative = inhibition” value was -6.67%. `COc1ccc2c(c[n+](C)c3c4cc5c(cc4ccc23)OCO5)c1OC` was tested, and the “activity change, negative = inhibition” value was -8.19%. In the case of `C[C@@H]1O[C@H](C[N+](C)(C)C)C[C@H]1O`, the “activity change, negative = inhibition” value is reported as -2.97%. For `CC(C)NC(C)Cc1ccc(I)cc1` (stereo not given), the “activity change, negative = inhibition” value was 0.161%. For `O=C(O)CC[N+](=O)[O-]`, the “activity change, negative = inhibition” value was -9.64%. In the case of `Clc1cnc(Oc2ccc(Oc3ncc(Cl)cc3Cl)cc2)c(Cl)c1`, the “activity change, negative = inhibition” value is reported as -5.54%. With `Cc1nc(-c2ccc(-c3ccc(C(=O)N4CCc5cc6c(cc54)C4(CCN(C)CC4)CO6)cc3)c(C)c2)no1` the “activity change, negative = inhibition” value was -7.79%. `CCCN1CCO[C@@H]2c3cc(O)ccc3OC[C@H]21` was tested, and the “activity change, negative = inhibition” value was -5.54%. With `Clc1ccc(C(c2ccc(Cl)cc2)n2cc[n+](CC(OCc3ccc(Cl)cc3Cl)c3ccc(Cl)cc3Cl)c2)cc1` (stereo not given) the Potency was 31.6 µM (active). For `COc1cc(C(O)CN)ccc1O` (stereo not given), the “activity change, negative = inhibition” value was -7.55%. In the case of `C[C@]12N[C@H](Cc3ccccc31)c1ccccc12`, the “activity change, negative = inhibition” value is reported as -5.38%. `c1ccc2sc(C3(N4CCCCC4)CCCCC3)cc2c1` was tested, and the “activity change, negative = inhibition” value was -10.6%. `C[N+](C)(C)CC(=O)O` was tested, and the “activity change, negative = inhibition” value was 1.93%. `O=C(Cc1ccc(Cl)c(Cl)c1)N1CCCCC1CN1CCCC1` (stereo not given) was tested, and the “activity change, negative = inhibition” value was -5.86%. In the case of `CN1C2CCC1CC(OC(=O)c1cc(Cl)cc(Cl)c1)C2` (stereo not given), the “activity change, negative = inhibition” value is reported as -7.39%. With `CC(C)Oc1cccnc1N(C)C1CCN(Cc2ccccc2)CC1` the “activity change, negative = inhibition” value was 38.9%. `NCCc1c[nH]c2ccccc12` was tested, and the “activity change, negative = inhibition” value was -1.29%. With `CN[C@@H](C)[C@H](O)c1ccccc1` the “activity change, negative = inhibition” value was -0.723%.
